Screening data: PubChem BioAssay, Corson Lab, School of Medicine, Indiana University
FECH block: human FECH heme synthesis enzyme inhibition; P22830; purified FECH, Ni-mesoporphyrin absorbance 550 nm; calls only at 10 µM (by protocol); 20,000 tested, 3.3% active; AID 1671448;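 active = enzyme reaction rate more than 3 SD below the solvent-only control wells on the same plate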;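 also: lower slope than DMSO wells means FECH inhibition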
Target sequence (P22830 whole entry, looked up): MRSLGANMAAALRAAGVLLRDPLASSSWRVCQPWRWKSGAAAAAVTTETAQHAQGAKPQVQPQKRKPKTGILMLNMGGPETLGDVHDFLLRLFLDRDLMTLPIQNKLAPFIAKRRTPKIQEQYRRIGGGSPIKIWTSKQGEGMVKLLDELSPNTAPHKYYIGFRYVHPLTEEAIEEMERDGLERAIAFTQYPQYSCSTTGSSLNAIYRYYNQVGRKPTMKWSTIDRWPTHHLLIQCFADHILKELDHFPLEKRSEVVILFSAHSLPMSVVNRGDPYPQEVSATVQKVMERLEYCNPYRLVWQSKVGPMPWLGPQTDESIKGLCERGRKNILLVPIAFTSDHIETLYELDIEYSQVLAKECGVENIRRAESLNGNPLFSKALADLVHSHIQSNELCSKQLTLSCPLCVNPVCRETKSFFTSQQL
The depositor's hits bear a star; i = inactive; + = active, no number. This excerpt belongs to a sample that is enriched for hits.

SMILES	FECH block
Cc1cccc(C(=O)N(Cc2nc3nc(C)cc(C)n3n2)c2cccc(C)c2)c1	i
Cc1ccc(-n2c(CN3CCN(S(=O)(=O)c4ccc(Cl)cc4)CC3)nc3cccnc32)cc1	i
CCCC(NC(=O)c1ccncc1F)c1ccccc1 (centres undefined)	i
CCc1nccn1CCC(=O)N1CCNCC1C(=O)N1CCCC1 (centres undefined)	i
COc1cc(NC(=O)C2CCN(c3ccc(-c4ccccc4)nn3)CC2)cc(OC)c1	i
Cc1ccn2c(=O)cc(COc3cccc(NC(=O)C(C)C)c3)nc2c1	+
Cc1cccc(C(=O)Nc2ccccc2Sc2c(C)c(C)nc3ncnn23)c1	+
Cc1cc(C)cc(NC(=O)CN2C(=O)CN(C)C(=O)c3ccccc32)c1	i
Cc1nc2nc(-c3ccccc3)nn2c(Sc2ccccc2NC(=O)c2cccc(F)c2)c1C	i
CCCc1c(C)nc2ncnn2c1Sc1ccccc1NC(=O)c1ccco1	i
CCCc1c(C)nc2ncnn2c1Sc1ccc(NC(=O)c2cc(OC)c(OC)c(OC)c2)cc1	i
CCN1C(SCC(=O)N2CCN(c3ccccc3)CC2)=NS(=O)(=O)c2ccccc21	+
COc1cccc(-c2nc(CSc3nc(C)c(C)c(=O)[nH]3)c(C)o2)c1OC	i
COCCN1CCCC(O)(CN2CCN(Cc3ccncc3)CC2)C1=O (centres undefined)	i
CCc1ccc2c(c1)-c1ccccc1S(=O)(=O)N2CC(=O)Nc1ccc(NC(C)=O)cc1	i
CCOC(=O)c1cc2ccsc2n1CC(=O)Nc1ccccc1C	i
Cc1cc(C)c(S(=O)(=O)N2CCN(c3cc(-c4cccc(F)c4)ncn3)CC2)cc1C	i
CCC(=O)Nc1nc2n(n1)C(c1ccccc1)C=C(c1ccc(Cl)cc1)N2 (centres undefined)	i
CCCC(=O)Nc1cccc(C(=O)NC(C)(C)CN2CCCC2)c1	i
CCCCN(c1nc2nc(C)c(Cl)c(C)n2n1)S(=O)(=O)c1ccc(Cl)cc1	i
Cc1ccc(-c2nc(N(C)Cc3ccn[nH]3)ncc2-c2cccnc2)cc1	i
CCCn1cnc2nc(CSc3ccccc3NC(=O)c3ccco3)cc(=O)n21	+
Cc1cccc(N(Cc2nc3nc(C)cc(C)n3n2)C(=O)COc2ccccc2)c1	+
O=C(CCc1ccccc1)Nc1nc2n(n1)C(c1ccccc1Cl)C=C(c1ccccc1)N2 (centres undefined)	i
CCC(C(=O)N(Cc1nc2nc(C)cc(C)n2n1)c1cccc(C)c1)c1ccccc1 (centres undefined)	i
SMILES	FECH block
CCc1ccc2c(c1)-c1ccccc1S(=O)(=O)N2CC(=O)NCc1ccncc1	+
CCn1c(=O)n(CCc2c(C)noc2C)c(=O)c2cnc(-c3ccc(Cl)cc3)nc21	i
CN1CCC=C(CN(Cc2ccc3c(c2)OCO3)C(=O)N2CCCCC2)C1	i
COCCNC(=O)N1CCN(c2cc(-c3cccc(C)c3)ncn2)CC1	i
CC(C)CNC(=O)c1[nH]cnc1C(=O)NCC1CC1	i
CCCc1c(C)nc2ncnn2c1Sc1ccc(NC(=O)c2ccccc2)cc1	i
CC(C)c1ccc2c(c1)-c1ccccc1S(=O)(=O)N2CC(=O)NCc1cccnc1	+
CC(NC(=O)CCn1nnc2ccccc21)C(=O)N(C)C (centres undefined)	i
COCCCNC(=O)C1CCC(Cn2c(=O)c3sccc3n(CC(=O)NC(C)C)c2=O)CC1 (centres undefined)	i
Cc1nc(-c2cccc(-c3ccc(C(C)N4CCOCC4)cc3)c2)no1 (centres undefined)	i
Cc1c(C(=O)O)sc2ncnc(N3CCC(N4CCOCC4)C3)c12 (centres undefined)	i
COc1ccc(OCc2nc(C(=O)N3CCNCC3c3ccccc3)co2)cc1 (centres undefined)	i
CCCNC(=O)c1nc[nH]c1C(=O)NCc1ccccc1	i
Cc1ccc(N(C)C(=O)Cn2c(=O)c3cnc(-c4ccccc4)nc3n(C)c2=O)cc1C	i
CCc1c(C)nc2ncnn2c1Sc1ccc(NC(=O)NCc2ccccc2)cc1	+
COc1ccc(-c2csc(C)n2)cc1S(=O)(=O)Nc1ccc(S(N)(=O)=O)cc1	i
Nc1ccc(S(=O)(=O)N2CCN(c3ccc(F)cc3)CC2)cc1S(N)(=O)=O	+
CN1CC(=O)N(CC(=O)NCCc2nc3ccc(F)cc3[nH]2)c2ccccc2C1=O	i
CCc1nc2nc(C)c(NC(=O)Nc3cccc(Cl)c3)c(=O)n2[nH]1	i
CCc1oc2ccccc2c1-c1nccn1CCN(C)C	i
Cn1cnc(S(=O)(=O)Nc2ccc(S(N)(=O)=O)cc2)c1	i
CC(C)C1=NOC(C(=O)N(C)Cc2nncn2C(C)C)C1 (centres undefined)	i
CCCNC(=O)c1[nH]cnc1C(=O)NC1CCc2ccccc21 (centres undefined)	i
Cc1ccc(C(=O)Nc2cc(C)nn2-c2ncnc3c2cnn3-c2ccc(Cl)cc2)cc1	i
CCCCNC(=O)C1CC=CCC1c1n[nH]c(Cc2ccccc2)n1 (centres undefined)	i
SMILES	FECH block
Cn1c(CCc2cccc(NC(=O)C3CCN(S(=O)(=O)N4CCCC4)CC3)c2)nc2ccccc21	+
CN1CCC(Cc2noc(-c3cccc(-c4cn[nH]c4)c3)n2)CC1	i
COc1ccc(-c2noc(N3CCCC(C(=O)Nc4ccc(S(N)(=O)=O)cc4)C3)n2)cc1 (centres undefined)	i
COc1ccc(NC(=O)C2CCCN(c3ccc(-c4cccc(C)c4)nn3)C2)cc1 (centres undefined)	i
Cc1nn(C)c(C)c1CCCN(C)c1ncc(NS(=O)(=O)c2cc(F)ccc2F)cc1C(=O)O	i
CCCNC(=O)N1CCC(n2cnc3cccnc32)CC1	i
CCc1c(C)nc2ncnn2c1Sc1ccc(NC(=O)c2cc(OC)c(OC)c(OC)c2)cc1	i
COC(=O)c1ccc(OC)c(CN2CCCN(Cc3ccc(OC)cc3)S2(=O)=O)c1	i
CC(C)Cc1cc(C(=O)NCc2cccnc2-n2ccnc2)on1	i
Cc1cccc(C)c1NC(=O)C(Cc1ccccc1)N1Cc2ccccc2C1=O (centres undefined)	i
COC(=O)c1cccc(Nc2cc(-c3cccc(C)c3)nc(C)n2)c1	i
CCc1ccc(C2=C(C)C(=O)N(CC(=O)NCc3cccs3)S2(=O)=O)cc1	i
CC(C)c1nnsc1CNC(=O)CN1CCOc2ccccc2C1	i
c1cnc2c(-c3nccn3CCc3cnc[nH]3)cccc2c1	i
CN(C)c1ccc(CNC(=O)CN2C(=O)c3cccnc3Sc3ccccc32)cc1	+
CCC(=O)Nc1ccccc1-c1nnc(SCC(=O)Nc2cc(C)cc(C)c2)[nH]c1=O	+
COc1ccc(OC)c2c(C)cc(N3CCN(C)C(C(=O)O)C3)nc12 (centres undefined)	i
COc1ccccc1OCC(=O)Nc1cc(C)nn1-c1ncnc2c1cnn2-c1cccc(Cl)c1	i
Cc1cccc(-c2nc3nc(CN4CCCCC4C)cc(=O)n3[nH]2)c1 (centres undefined)	+
Cc1ccc(-c2cc(C(=O)NCc3ccc(S(N)(=O)=O)cc3)no2)cc1	i
Cc1n[nH]c(C)c1C(NC(=O)c1cc2c(s1)CCCCC2)C(=O)O (centres undefined)	i
COc1ccc(-c2cc(N3CCN(C(=O)Nc4cc(OC)ccc4OC)CC3)ncn2)cc1	i
CCc1nc2nc(C)c(NC(=O)Nc3ccc(C)c(Cl)c3)c(=O)n2[nH]1	i
NS(=O)(=O)c1ccc(CCNC(=O)CCn2cnc3c([nH]c4ccccc43)c2=O)cc1	+
Cc1cc(C)n(CCC(=O)N(C)CCc2noc(C(C)C)n2)c(=O)n1	+
CC(=O)Nc1ccccc1SCC(=O)N1CCn2cccc2C1C (centres undefined)	+
CCc1[nH]c2c(CNS(=O)(=O)c3cnn(CC)c3)cc(F)cc2c1C	i
CCc1ccccc1NCc1nc2nc(C)c(Cc3ccc(Cl)cc3)c(=O)n2[nH]1	+
